A selection: hits, their analogues and other compounds. The true share with any hit is near 5.2%.
PostGolgi ctrl: growth inhibition of yeast control strain, primary screen, counter-screen for post-Golgi transport modulator project; efflux-deficient yeast background strain, growth absorbance A615, 16 h; inhibition, % at 10 µM; 98,000 compounds, 5% hits; AID 738, 2007
Candida biofilm: clotrimazole potentiators killing Candida biofilms, primary screen, with clotrimazole, Alamar Blue | C. albicans biofilm + clotrimazole | inhibition, % at 6 µM | 85,000 compounds, 0.14% hits | AID 834, 2007;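 active = inhibition above 20%; inactive = inhibition below 20%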;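 note: preformed 24 hr biofilms exposed to compound for 48 hr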
EphB4 ephrin blk: EphB4-ephrin-B2 interaction antagonists, primary screen, biochemical, TNYL-RAW peptide probe, fluorescence polarization; Ephrin type-B receptor 4 (Homo sapiens), P54760; EphB4 LBD / TNYL-RAW-Alexa532 peptide; inhibition, % at 7 µM; 97,000 compounds, 0.15% hits;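 active = inhibition above the screen-wide mean inhibition plus 3 SD, cut at about 15% in these data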
Target sequence (P54760 whole entry, looked up, the tested form may be a part): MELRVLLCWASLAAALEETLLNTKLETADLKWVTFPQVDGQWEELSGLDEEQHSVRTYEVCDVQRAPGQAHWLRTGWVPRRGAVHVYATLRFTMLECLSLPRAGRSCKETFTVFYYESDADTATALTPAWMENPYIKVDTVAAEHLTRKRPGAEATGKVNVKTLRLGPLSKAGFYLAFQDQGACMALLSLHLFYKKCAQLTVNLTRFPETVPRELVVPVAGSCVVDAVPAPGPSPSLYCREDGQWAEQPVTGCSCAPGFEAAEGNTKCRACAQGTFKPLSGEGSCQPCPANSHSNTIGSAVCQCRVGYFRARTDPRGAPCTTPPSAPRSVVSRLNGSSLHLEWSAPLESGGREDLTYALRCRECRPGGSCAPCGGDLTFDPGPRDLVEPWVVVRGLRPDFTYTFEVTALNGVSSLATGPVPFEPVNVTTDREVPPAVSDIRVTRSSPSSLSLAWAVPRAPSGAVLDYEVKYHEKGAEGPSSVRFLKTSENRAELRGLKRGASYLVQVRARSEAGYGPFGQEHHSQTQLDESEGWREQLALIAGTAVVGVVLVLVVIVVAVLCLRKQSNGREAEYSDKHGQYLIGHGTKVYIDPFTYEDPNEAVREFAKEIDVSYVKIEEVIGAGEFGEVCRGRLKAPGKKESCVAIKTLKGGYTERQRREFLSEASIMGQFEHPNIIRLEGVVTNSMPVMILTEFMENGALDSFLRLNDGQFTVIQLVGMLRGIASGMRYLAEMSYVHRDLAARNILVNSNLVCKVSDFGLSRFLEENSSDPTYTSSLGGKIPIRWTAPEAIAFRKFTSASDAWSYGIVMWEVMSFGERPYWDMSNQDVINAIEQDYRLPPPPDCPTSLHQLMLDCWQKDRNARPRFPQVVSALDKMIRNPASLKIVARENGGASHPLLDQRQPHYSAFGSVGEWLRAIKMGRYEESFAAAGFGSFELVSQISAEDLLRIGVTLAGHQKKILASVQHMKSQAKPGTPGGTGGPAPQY
PostGolgi yeast: phenotypic screen on post-Golgi transport, primary screen. post-Golgi transport phenotypic cell assay. inhibition, % at 10 µM. 98,000 compounds, 0.9% hits. AID 739, 2007;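 note: yeast cells grown in 1536-well plates; yeast grown about 18 h at 30C before absorbance read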
Hits are given with their value; – = inactive; · = no result given; ! = repeats disagree. Cut-off read from the data, not from the text of the source, unless noted: active = inhibition above about 30%; inactive = the rest.

SMILES | PostGolgi ctrl | Candida biofilm | EphB4 ephrin blk | PostGolgi yeast
Cc1sc2c(=O)n3c(nc2c1C(=O)NC1CCCCC1)CCCCC3 | – | – | – | –
Cc1cnc(C(=O)Nc2nccs2)cn1 | – | – | – | –
O=C(Nc1ccc2c(c1)OCCO2)NC1(C(F)(F)F)Oc2ccccc2O1 | 33.6 | – | – | –
Brc1ccc2c(c1)OCCOCCOc1cc(Br)ccc1OCCOCCOCCO2 | 68 | · | – | –
CC1CCCN(C(=S)NCCc2ccccc2)C1 (stereo not drawn) | 32 | – | – | –
CCNC(=O)N1CCOCC1 | – | – | – | –
Clc1ccccc1-c1nnc2sc(-c3ccccn3)nn12 | · | – | – | ·
O=C(CCn1c(=O)sc2ccccc21)NCCN1CCOCC1 | · | – | – | ·
COc1ccc(-c2cc(C(F)(F)F)nc(NC3CCCC3)n2)cc1OC | 34.2 | – | – | –
Cc1cccc(OCC(=O)N/N=C/c2cn[nH]c2-c2ccc(Cl)c(Cl)c2)c1 | 38 | · | – | –
COc1ccccc1OCC(=O)c1[nH]c(C)c(C(C)=O)c1C | – | – | – | –
CCOC(=O)C1=C(CC)Nc2ccccc2N=C1NC(=O)Nc1ccc(Cl)c(Cl)c1 | 66 | · | – | 73
Cc1nn(-c2ccccc2)c2c1C(=O)N(c1ccccc1)C(=O)C(C)(C)C2 | 35 | – | – | –
C=CCSc1nnc(-c2nnc(SCC=C)n2-c2ccccc2)n1-c1ccccc1 | 33 | – | – | –
O=C(NC1CCCCC1)C(c1ccco1)N(Cc1cccnc1)C(=O)C1COc2ccccc2O1 (stereo not drawn) | 30.1 | – | – | –
O=C(N/N=C/c1ccccc1)c1sccc1OCc1ccc(F)cc1 | 68.2 | · | – | –
COc1ccc(Cc2nn3c(-c4ccccc4OC)nnc3s2)cc1 | – | – | · | –
CCCCCn1c(=NC(=O)c2ccco2)c(C(=O)OCC)cc2c(=O)n3ccccc3nc21 | 33.1 | – | – | –
CC(C)c1ccc(/C=C/C(=O)NC2=NCCS2)cc1 | 33.5 | · | – | –
CCn1c(C)c(C(C)=O)c(SC)nc1=S | – | – | – | –
COc1ccc(CNC(=O)CN(Cc2ccccc2)S(=O)(=O)c2ccc(Cl)cc2)cc1 | – | – | – | –
CCOC(=O)CNC(=O)CN1CCCN(S(=O)(=O)c2ccc(Br)s2)CC1 | – | – | – | –
O=C(C1COc2ccccc2O1)N1CCN(Cc2ccc3c(c2)OCO3)CC1 (stereo not drawn) | – | – | · | 65
CC(C)NC(=S)N/N=C1\CCCCC1C1CCCCC1 (stereo not drawn) | 30.2 | · | – | –
Cc1cc(C)n2c(SCC(=O)Nc3ccc(Cl)cn3)nnc2n1 | – | · | – | –
SMILES | PostGolgi ctrl | Candida biofilm | EphB4 ephrin blk | PostGolgi yeast
O=S(=O)(c1ccc(Cl)cc1)N1CCN(C2CCN(Cc3ccccc3)CC2)CC1 | – | – | – | 89.9
O=C1NNC(=O)C2C3C=CC(C4CC34)C12 (stereo not drawn) | – | – | – | –
CCOC(=O)C1=C(N)N2C(=O)C(C)SC2=C(C(=O)OC)C1c1ccccc1OC (stereo not drawn) | 75 | – | – | 110
CCC(c1nnnn1C1CCCC1)N1CCN(c2ccccc2F)CC1 (stereo not drawn) | – | – | – | –
CCCCN(CCCNC(=O)c1c(C)cc(=O)oc1C)c1ccccc1 | 32.3 | – | – | –
O=C(Cn1ncc(Cl)c(Cl)c1=O)c1ccc(Cl)cc1 | · | – | – | ·
O=C(CC1CC2CCC1C2)OCC(=O)c1c[nH]c2ccccc12 (stereo not drawn) | – | – | – | –
Cc1cc(Cl)ccc1OCC(=O)NCCCN1CCOCC1 | – | – | – | –
CCOC(=O)Cc1csc(NC(=O)c2c(O)c3ccccc3n(CC(C)C)c2=O)n1 | 32.1 | – | – | –
CCc1ccc(C(=O)/C=C/c2ccc([N+](=O)[O-])o2)cc1 | – | – | – | 62.8
O=C(OCC(=O)N1CCN(C(=O)c2ccco2)CC1)c1ccccc1O | – | · | – | –
O=c1n(S(=O)(=O)c2cccc3cccnc23)c2ccccc2n1S(=O)(=O)c1cccc2cccnc12 | – | – | – | –
N#CCN1CCN(CCC(=O)Nc2ccc(OCc3ccccc3)cc2)CC1 | – | – | – | –
Cc1ccc(-n2nnnc2SCc2nnc(-c3ccccc3Br)o2)cc1 | 56.5 | – | – | –
COc1ccccc1Cn1c2nc3ccccc3nc2c2c(=O)n(CC(C)C)cnc21 | · | – | · | ·
Cn1c(=O)oc2cc(S(=O)(=O)N3CCCC(C(=O)N4CCc5ccccc5C4)C3)ccc21 (stereo not drawn) | 50.6 | – | – | –
COC(=O)c1[nH]c2ccc(F)cc2c1NC(=O)CCN1CCN(Cc2ccc3c(c2)OCO3)CC1 | – | – | – | –
COc1cccc(Oc2cncnc2-c2ccc(OC)cc2O)c1 | 56.5 | – | – | 83.8
COC(=O)NC(=S)Nc1ccc(Oc2ccc(Cl)cc2Cl)c(Cl)c1 | · | – | – | ·
CCn1c(SCc2ccc(C(=O)OC)o2)nc2sc3c(c2c1=O)CCCC3 | – | – | – | –
Cc1ccccc1NC(=O)c1sc(Cl)nc1-c1ccccc1 | 39.2 | · | – | –
COc1cc(NC2c3ccccc3C(=O)N2c2ccc(C)cn2)cc(OC)c1OC (stereo not drawn) | – | – | – | –
CC(=O)c1c(C)[nH]c(C(=O)N2CCc3ccccc3C2)c1C | – | – | – | –
CCn1c(=O)c(C(=O)Nc2nc3ccccc3[nH]2)c(O)c2ccccc21 | 98.2 | · | – | 104.1
COc1ccc(CCC(=O)NCCc2cn3c(C)csc3n2)cc1 | – | – | – | –
SMILES | PostGolgi ctrl | Candida biofilm | EphB4 ephrin blk | PostGolgi yeast
CCN(CC)S(=O)(=O)c1ccc2c(c1)nc(CCC(=O)Nc1cccc(C(F)(F)F)c1)n2CC | – | – | – | –
CC1CCc2c(sc(NC(=O)c3ccc(Cn4cc([N+](=O)[O-])cn4)o3)c2C#N)C1 (stereo not drawn) | 37.8 | – | – | –
O=C(CN1CCN(S(=O)(=O)c2ccc(F)cc2)CC1)Nc1ccc(Cl)c(C(F)(F)F)c1 | 33 | – | – | –
Cc1ccc(NC(=O)c2sccc2SCc2cccc(C(F)(F)F)c2)cc1 | – | · | – | –
C/C(Cl)=C\Cn1c(NCCc2ccccc2)nc2c1c(=O)n(C)c(=O)n2C | – | – | · | –
Cc1ccc(-c2nc3cccnc3s2)cc1NS(=O)(=O)c1ccc2c(c1)OCCO2 | 98 | – | – | 86
COc1ccccc1-c1nc(C#N)c(NCc2ccc(F)cc2)o1 | 40.8 | – | – | –
COC(=O)C1=C(C(=O)OC)SC2(S1)C(C(=O)OC)=C(C(=O)OC)SC1=C2c2cc(C)ccc2NC1(C)C | – | – | – | –
Cc1ncc([N+](=O)[O-])n1CCOC(=O)Nc1ccc(Cl)c(Cl)c1 | – | · | – | –
O=C(c1cc(-c2ccccn2)nc2ccc(Br)cc12)N1CCc2ccccc2C1 | 70.7 | · | – | –
O=C(CCC1N=C2c3ccccc3N=C(SCc3cccc(Cl)c3)N2C1=O)NCc1ccco1 (stereo not drawn) | – | – | – | –
CCOC(=O)N1CCC(NC(=O)C2CCCN(S(C)(=O)=O)C2)CC1 (stereo not drawn) | 35.7 | – | – | –
O=C(C=C1SCCS1)/C=C/c1ccco1 | 31.7 | · | – | –
CSc1ccc(S(=O)(=O)Nc2ccc3c4c(cccc24)CC3)cc1 | 66 | · | – | –

Screening data deposited in PubChem by several laboratories.
